A short description of experiment [1]: compound effects on lung adenocarcinoma cell viability – A549, calcein-AM fluorescence, 48 h, basal, profiling panel (AID 1162). Further: test concentration not given here. The conditions noted are these: higher = more signal.
Experiment [2] can be described thus: compound effects on differentiated 3T3-L1 adipocyte viability – cell-based, 3T3-L1 adipocytes, calcein-AM fluorescence, 48 h, basal, profiling panel (AID 1163). Further: test concentration not given here. The conditions noted are these: 3T3-L1 adipocytes viability, higher = more signal.
Experiment [3] is described as follows: compound effects on hepatocellular carcinoma cell viability – HepG2, calcein-AM fluorescence, 48 h, basal, profiling panel (AID 1164). Further: test concentration not given here. The conditions noted are these: higher = more signal.
A short description of experiment [4]: compound effects on multiple myeloma cell viability – MM1S, calcein-AM fluorescence, 48 h, basal, profiling panel (AID 1165).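 Further: viability of MM1S multiple myeloma cells under basal unstimulated conditions; test concentration not given here.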 The settings on record: higher = more signal.
Experiment [5] in a line: calcein-AM signal in unstimulated myeloma cells – cell-based, calcein-AM fluorescence, 48 h, PK04 Diversity Set, profiling panel (AID 1166).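 Further: cells grown under basal conditions without added stimulus; test concentration not given here.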 The settings on record: RPMI8226 myeloma viability, higher = more signal.
A short description of experiment [6]: JC-1 mitochondrial signal, unstimulated HepG2 cells – cell-based, JC-1 fluorescence, 24 h, 100 nL compound, profiling panel (AID 1167). Further: test concentration not given here. The conditions noted are these: HepG2 mitochondrial potential, higher = more signal.
Experiment [7] can be described thus: JC-1 mitochondrial signal, unstimulated adipocytes – cell-based, JC-1 fluorescence, 3T3-L1 adipocytes, 24 h, 100 nL compound, profiling panel (AID 1168). Further: test concentration not given here. The conditions noted are these: JC-1 mitochondrial fluorescence, higher = more signal, called active from +8 up or from −8 down.
Experiment [8] in a line: JC-1 mitochondrial signal, unstimulated myeloma cells – cell-based, JC-1 fluorescence, RPMI8226, 24 h, 100 nL compound, profiling panel (AID 1169). Further: test concentration not given here. The conditions noted are these: JC-1 mitochondrial potential fluorescence, higher = more signal.
Experiment [9] can be described thus: JC-1 mitochondrial signal, unstimulated MM1S myeloma – cell-based, JC-1 fluorescence, 24 h, 100 nL compound, profiling panel (AID 1170). Further: test concentration not given here. The conditions noted are these: MM1S mitochondrial potential, higher = more signal.
Experiment [10] is described as follows: resazurin metabolic signal in A549 cells – cell-based, resazurin fluorescence, 24 h, PK04 Diversity Set, profiling panel (AID 1171). Further: test concentration not given here. The conditions noted are these: A549 viability, higher = more signal, called active from +8 up or from −8 down. (In general: The colour change of resazurin is a common sign of viable cells or microbes.)
Experiment [11] is described as follows: resazurin metabolic signal in HepG2 cells – cell-based, resazurin fluorescence, 24 h, PK04 Diversity Set, profiling panel (AID 1172). Further: test concentration not given here. The settings on record: HepG2 viability, higher = more signal.
Experiment [12] in a line: budding yeast growth changes without added modifier – OD600, strain BY4716, 24 h, basal condition, primary screen (AID 1173). The settings on record: S. cerevisiae BY4716 growth, OD600, 24 h; higher = more signal, called active from +8 up or from −8 down.
A short description of experiment [13]: viability profiling in MM1S myeloma cells – cell-based, resazurin fluorescence, basal, 24 h, PK04 Diversity Set, profiling panel (AID 1174). Further: test concentration not given here. The settings on record: higher = more signal, called active from +8 up or from −8 down.
Experiment [14] deals with Dihydroorotate dehydrogenase (quinone), mitochondrial (Plasmodium falciparum (isolate 3D7)) (UniProt Q08210). Briefly: inhibition of P. falciparum DHODH – biochemical, C-terminal His tag, absorbance 600 nm, primary screen (AID 1175).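 Further: recombinant parasite enzyme with a five histidine tag at its C terminus; test concentration not given here.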 The settings on record: PfDHODH enzyme, DCIP absorbance 600 nm; higher = more signal, called active from +8 up or from −8 down.
Chain of Dihydroorotate dehydrogenase (quinone), mitochondrial (Plasmodium falciparum (isolate 3D7)) (Q08210 whole entry, looked up): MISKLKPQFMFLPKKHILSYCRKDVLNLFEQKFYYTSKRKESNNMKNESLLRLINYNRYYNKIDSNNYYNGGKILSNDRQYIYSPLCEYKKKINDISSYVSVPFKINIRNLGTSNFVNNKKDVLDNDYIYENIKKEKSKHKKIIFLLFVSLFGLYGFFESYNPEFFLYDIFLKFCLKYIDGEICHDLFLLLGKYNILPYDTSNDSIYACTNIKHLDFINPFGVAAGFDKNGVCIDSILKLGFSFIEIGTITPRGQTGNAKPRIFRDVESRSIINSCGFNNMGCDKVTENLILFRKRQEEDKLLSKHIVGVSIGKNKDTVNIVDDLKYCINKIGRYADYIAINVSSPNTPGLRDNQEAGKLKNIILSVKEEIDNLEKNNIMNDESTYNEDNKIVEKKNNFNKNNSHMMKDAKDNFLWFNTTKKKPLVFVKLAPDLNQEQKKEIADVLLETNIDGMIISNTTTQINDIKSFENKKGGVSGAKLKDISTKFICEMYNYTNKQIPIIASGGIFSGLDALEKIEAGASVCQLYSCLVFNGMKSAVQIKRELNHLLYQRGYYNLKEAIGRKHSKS
Experiment [15] can be described thus: inhibition of PAO1 biofilm formation – strain PAO1, LB-PBS medium, absorbance 600 nm, primary screen (AID 1176). Further: test concentration not given here. The settings on record: P. aeruginosa PAO1 growth/biofilm, A600, 12 h; higher = more signal.
Experiment [16] can be described thus: growth modulation of vineyard yeast isolate – strain RM11-1a, OD600, basal, 24 h, primary screen (AID 1177).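 Further: cultures grown under basal conditions with no added stressor; test concentration not given here.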 The settings on record: S. cerevisiae RM11-1a growth, OD600, 24 h; higher = more signal, called active from +8 up or from −8 down.
Experiment [17] in a line: growth of efflux-deficient E. coli DRC39 – strain DRC39, OD650, 24 h, E. coli filamentation inducers, primary screen (AID 1178).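 Further: growth measured as culture turbidity by optical density at 650 nm; test concentration not given here.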 The settings on record: E. coli DRC39 acrAB, higher = more signal, called active from +8 up or from −8 down.
The nature of experiment [18]: growth of efflux-deficient E. coli DRC39 – strain DRC39, OD650, 48 h, E. coli filamentation inducers, primary screen (AID 1179).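 Further: screen aims at cell division blockers that make cells filament.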 The conditions noted are these: E. coli DRC39 delta-acrAB growth, higher = more signal, called active from +8 up or from −8 down.
A short description of experiment [19]: viability profiling in RPMI8226 myeloma cells – cell-based, resazurin fluorescence, basal, 24 h, PK04 Diversity Set, profiling panel (AID 1180).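 Further: RPMI8826 multiple myeloma cell line at 5000 cells per well; test concentration not given here.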 The settings on record: higher = more signal.
The target in experiment [20] is E3 ubiquitin-protein ligase XIAP (Homo sapiens) (UniProt P98170). Briefly: small molecules binding XIAP protein – biophysical, small-molecule microarray, fluorescence 635 nm, primary screen (AID 1181).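 Further: score merges 667 nm emission and signal to noise over triplicate slides.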 The conditions noted are these: higher = more signal.
Chain of E3 ubiquitin-protein ligase XIAP (Homo sapiens) (P98170 whole entry, looked up): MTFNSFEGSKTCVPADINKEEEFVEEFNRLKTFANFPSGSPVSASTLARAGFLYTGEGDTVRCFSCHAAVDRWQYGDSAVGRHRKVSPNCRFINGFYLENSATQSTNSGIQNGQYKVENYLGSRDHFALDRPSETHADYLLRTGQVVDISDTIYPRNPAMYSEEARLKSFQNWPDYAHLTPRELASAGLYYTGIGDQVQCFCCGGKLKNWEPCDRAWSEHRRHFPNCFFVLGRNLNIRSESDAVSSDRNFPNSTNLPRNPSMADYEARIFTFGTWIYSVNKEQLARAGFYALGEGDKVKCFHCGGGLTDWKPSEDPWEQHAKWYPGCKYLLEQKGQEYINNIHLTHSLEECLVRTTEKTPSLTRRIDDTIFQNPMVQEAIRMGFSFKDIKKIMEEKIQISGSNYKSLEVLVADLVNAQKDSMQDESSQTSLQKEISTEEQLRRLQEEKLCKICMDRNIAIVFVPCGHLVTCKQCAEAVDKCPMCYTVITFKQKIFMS

Structures are written as SMILES. Activity calls are given as the source filed them. Unless noted, how the calls were made is not given here.

With `COC(=O)[C@@H]1CC[C@H](C)[C@@H](c2ccc(Br)cc2)N1`, the z-score in [1] is 0.23; in [2], 0.309; in experiment [3], -0.183; in experiment [4], 0.125; in experiment [5], 0.0204; in experiment [6] it was -0.0948. In addition, the z-score was -0.644 (inactive) in [7]; -0.295 in experiment [8]; 0.214 in [9]; -0.284 (inactive) in experiment [10]; 0.138 in experiment [11]; 0.86 (inactive) in experiment [12]. In addition, the z-score in experiment [13] was 0.176 (inactive); in [15], 0.119 (inactive); in experiment [16], 1.27 (inactive); in experiment [17] it was 0.45 (inactive); in experiment [18], -0.836 (inactive); in [19] it was 0.279. Moreover, the composite z-score in [14] was 0.496 (inactive); in experiment [20] it was 1.27.

Turning to `COC(OC)[C@@H](C)[C@H](OC)[C@@H](C)[C@H](OC)c1ccccc1`, the z-score in experiment [1] is 2.22; in experiment [2], 0.159; in experiment [3] it was 0.568; in experiment [4], -0.569; in experiment [5] it was 0.692; in experiment [6] it was 0.348. In addition, the z-score is -0.14 (inactive) in experiment [7]; 0.404 in [8]; 1 in experiment [9]; -0.996 (inactive) in experiment [10]; -0.634 in experiment [11]; -1.31 (inactive) in [12]. The z-score is -2.8 (inactive) in experiment [13]; 0.912 (inactive) in experiment [15]; -1.02 (inactive) in experiment [16]; 0.366 (inactive) in [17]; -0.0254 (inactive) in [18]; -0.466 in experiment [19]. In addition, the composite z-score is -2.36 (inactive) in [14] and -0.138 in experiment [20].

Turning to `C=CC[C@@H]1C=C[C@H](ON=C[C@@H](NS(=O)(=O)c2ccc(C)cc2)[C@H](C)C=CCC(=O)OC)[C@@H](CO)O1`, the z-score in [1] was 0.309; in experiment [2] it was 0.359; in experiment [3], 0.405; in [4], 0.465; in [5], -0.915; in experiment [6], -0.836. Further, the z-score was -0.959 (inactive) in [7]; 0.117 in experiment [8]; -0.979 in experiment [9]; -1.03 (inactive) in experiment [10]; -0.71 in [11]; 0.071 (inactive) in experiment [12]. In addition, the z-score was -0.681 (inactive) in experiment [13]; 0.0525 (inactive) in experiment [15]; -0.0257 (inactive) in experiment [16]; -0.251 (inactive) in experiment [17]; 0.119 (inactive) in experiment [18]; -0.422 in [19]. Besides, the composite z-score in [14] is -0.383 (inactive); in experiment [20] it was -0.231.

Take `COC(=O)[C@@H]1CC[C@H](C)[C@@H](c2ccc(C)cc2)N1C(=O)c1ccc(C=NOC[C@H]2O[C@H](c3ccccc3)C=C[C@@H]2Oc2ccc(OC)cc2)cc1`: the z-score in [1] was -0.798; in experiment [2] it was -0.36; in experiment [3], -0.195; in experiment [4] it was 0.248; in [5], -0.537; in [6], 2.64. The z-score in experiment [7] was -2.02 (inactive); in experiment [8], 0.833; in experiment [9] it was 0.0359; in experiment [10] it was 0.307 (inactive); in experiment [11] it was 0.158; in experiment [12], 0.856 (inactive). The z-score is -0.0983 (inactive) in [13]; 0.0282 (inactive) in experiment [15]; 0.386 (inactive) in experiment [16]; -0.469 (inactive) in experiment [17]; -0.499 (inactive) in experiment [18]; 0.539 in [19]. For the same molecule, the values for the composite z-score in experiment [14] and in experiment [20] were 0.13 (inactive) and -0.0773, respectively.

Source of the values: PubChem BioAssay.
